Data reported in PubChem BioAssay (NCATS).
Values joined by “and” are separate entries in the source; they are usually repeats but may differ in a detail not shown here. Identical values can stand only once. Inconclusive results are not listed. Entries that show only a call come without a potency. More than one record can exist for a structure, and the calls need not agree. Active and inactive are the calls of the source. Unless noted, calls follow the shape of the dose curve; as a rule, active = well fitted curve in the direction sought with a large enough effect; inconclusive = small, poorly fitted or top-dose-only effect, or another doubt; inactive = no such curve, though single readings can be large; an effect the other way counts as inactive or inconclusive.

Assays:
[1] = MultiTox-Fluor Cytotoxicity Assay - LYMP1-001 - Live Cells (AID 947)
[2] = MultiTox-Fluor Cytotoxicity Assay - LYMP1-002 - Dead Cells (AID 960); also: nearly all actives have a fitted effect of over 60% in size
How it was run: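 Dead-cell fluorescence (Ex/Em 485/520) after 16 h compound exposure at 37 C of LYMP1-002 lymphoblastoid cells in complete medium; AC50 by Hill equation, with data scaled between DMSO and 15 uM tetraoctylammonium bromide.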

[3] = Cell Viability - LYMP2-009 (AID 968); also: nearly all actives have a fitted effect of over 55% in size; also: potency is read from the fitted curve at half-maximal effect
[4] = Cell Viability - LYMP2-015 (AID 971); also: nearly all actives have a fitted effect of over 55% in size
How it was run: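 Cytotoxicity readout: decrease in intracellular ATP (CellTiter-Glo luminescence) in 2500 LYMP2-015 lymphoblastoid cells/well after 24 h compound exposure at 37 C. Concentration-response data fitted with the standard Hill equation to give AC50.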

[5] = biological target: Peroxisome proliferator-activated receptor gamma (Homo sapiens) (UniProt P37231); experiment: qHTS assay for small molecule agonists of peroxisome proliferator-activated receptor gamma signaling (AID 588536; active = well fitted curve in the direction sought with a large enough effect in the signal ratio, with a control signal flat, not every such curve was filed as active; the % refers to the signal ratio)
How it was run: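 Beta-lactamase reporter read-out: CCF4 fluorescence (ex 405, em 460/530 nm) after 2 h at RT. HEK293 GeneBLAzer cells were treated for 16 h at 37 C. Hill fits gave EC50 and efficacy versus 2 uM rosiglitazone (100%) and DMSO (0%).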

[6] = qHTS assay for small molecule agonists of retinoid X receptor alpha signaling (AID 588544; calls by dose curve); conditions: HEK293T RXRa-UAS-bla, beta-lactamase reporter, 18 h; 530 nm emission
[7] = biological target: Retinoic acid receptor RXR-alpha (Homo sapiens) (UniProt P19793); experiment: as above
[8] = biological target: Thyroid hormone receptor beta (Homo sapiens) (UniProt P10828); experiment: qHTS assay for small molecule antagonists of thyroid hormone receptor beta signaling (AID 588547; active = well fitted inhibition curve with a large enough effect in the signal ratio, with a control signal flat, not every such curve was filed as active; the % refers to the signal ratio;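 also: cells stimulated with 0.4 nM T3 agonist during compound exposure; series mostly up to about 77 µM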); conditions: TR-UAS-bla HEK293, beta-lactamase ratio, antagonist mode, 18 h
How it was run: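 TR-UAS-bla GripTite HEK293 cells in 2% charcoal/dextran FBS medium were preincubated 4 h at 37 C, given compound (0.59 nM to 92 uM) plus 0.4 nM T3 (final) for 18 h, then CCF4 for 2 h at RT; Hill fit gave IC50.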

[9] = biological target: Tumor necrosis factor (Homo sapiens) (UniProt P01375); experiment: qHTS assay to identify small molecules that stimulate Tumor Necrosis Factor-alpha (TNF-alpha) secretion (AID 651757; active = well fitted curve in the direction sought with a large enough effect in the signal ratio; the % refers to the signal ratio)
How it was run: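 Secreted TNF-alpha quantified by TR-FRET sandwich of two labeled anti-TNF-alpha antibodies, incubated 3 hr at room temperature. Preceded by 17 hr, 37 C compound treatment of THP-1 cells at 3000 cells/well.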

[10] = qHTS assay for environmental chemicals that activate the Aryl hydrocarbon Receptor (AhR) signaling pathway (AID 651777); conditions: 1A2-DRE human hepatoma cells, luciferase, 24 h; activation: stronger effect = higher value; also: nearly all actives have a fitted effect of over 15% in size
How it was run: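 1A2-DRE human hepatoma reporter line; 1,200 cells/well; cmpd or DMSO 24 h, 37 C/5% CO2; One-Glo 30 min RT; luciferase lum.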

[11] = qHTS assay for small molecule agonists of the antioxidant response element (ARE) signaling pathway measured by Nrf2-dependant transcriptional activity (AID 720636; active = well fitted curve in the direction sought with a large enough effect in the repeat runs; an effect the other way counts as inactive or inconclusive;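 also: HepG2 cells with an ARE-driven luciferase reporter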)
How it was run: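 Cells: ARE-luc HepG2 with Nrf2-responsive luciferase. Medium contained 1% dialyzed FBS. Compound exposure lasted 16 hr at 37 C and 5% CO2, followed by ONE-Glo luciferase detection.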

[12] = qHTS assay for small molecule antagonists of the retinoid-related orphan receptor gamma (ROR-gamma) signaling pathway - cell viability counter screen (AID 720652; active = well fitted curve in the direction sought with a large enough effect in the repeat runs; an effect the other way counts as inactive or inconclusive;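 also: CHO reporter cells with doxycycline-induced ROR-gamma expression; series mostly up to about 92 µM; compound exposure lasted 16 hr before ATP read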)
How it was run: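 Cytotoxicity counter screen: intracellular ATP (CellTiter-Glo luminescence) measured in the doxycycline-induced CHO RORE-luciferase reporter line after 16 hr compound exposure at 37 C, 5% CO2.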

[13] = biological target: Nuclear receptor subfamily 1 group I member 2 (Rattus norvegicus) (UniProt Q9R1A7); experiment: qHTS assay for small molecule activators of the rat pregnane X receptor (rPXR) signaling pathway (AID 651751; call rule not given here); conditions: rPXR reporter cells, luciferase (One-Glo), 24 h
[14] = qHTS assay for small molecule activators of the human pregnane X receptor (PXR) signaling pathway (AID 720659; call rule not given here)
[15] = biological target: Cytochrome P450 3A4 (Homo sapiens) (UniProt P08684); experiment: qHTS Assay for Inhibitors and Substrates of Cytochrome P450 3A4 (AID 884); also: nearly all actives have a fitted effect of over 50% in size; also: potency is read from the fitted curve at half-maximal effect
How it was run: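 Luminescent readout of luciferin produced by CYP3A4 (20 nM) dealkylation of Luciferin-PPXE, 25 uM (its KM). NADPH-driven reaction ran 60 min at RT after 10 min compound preincubation; data scaled to 57 uM ketoconazole as 100% inhibition.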

[16] = biological target: Estrogen receptor (Homo sapiens) (UniProt P03372); experiment: qHTS assay for small molecule antagonists of estrogen receptor alpha signaling (AID 588513; active = well fitted curve in the direction sought with a large enough effect in the signal ratio, with a control signal flat, not every such curve was filed as active; the % refers to the signal ratio)
How it was run: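 Antagonist mode: inhibition of 0.5 nM 17-beta-estradiol-driven beta-lactamase reporter in HEK 293 ER-alpha-UAS-bla cells, 18 h at 37C, CCF4 readout after 2 h at RT. Normalised to estradiol and DMSO; titration fitted to Hill.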

[17] = biological target: Vitamin D3 receptor (Homo sapiens) (UniProt P11473); experiment: qHTS assay for small molecule agonists of vitamin D receptor signaling (AID 588543; calls by dose curve)
How it was run: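 Agonist-mode beta-lactamase reporter: HEK293T VDR-UAS-bla cells in charcoal-stripped 2% FBS, compound series 16 h 37 C, CCF4 2 h RT. EC50 from Hill fit, scaled against DMSO and 50 nM calcitriol control.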

[18] = qHTS assay for small molecule activators of the p53 signaling pathway (AID 651743; active = well fitted activation curve with a large enough effect in the signal ratio, not every such curve was filed as active; the % refers to the signal ratio; also: series mostly up to about 92 µM); conditions: HCT-116 p53RE-bla, beta-lactamase FRET ratio, 16 h; activation: stronger effect = higher value
How it was run: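 Agonist-mode quantitative HTS in HCT-116 cells carrying a p53-response-element beta-lactamase reporter; 16 h compound treatment at 37 C, then FRET substrate loading for 2 h at room temperature and fluorescence read.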

[19] = qHTS assay for small molecule disruptors of the mitochondrial membrane potential - 1 hr assay (AID 651754; calls by dose curve; also: nearly all actives have a fitted effect of over 35% in size)
How it was run: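 Mitochondrial potential in living HepG2 cells after 1 hr compound treatment at 37C was read with Mito-MPS dye added for a further 30 min. Red aggregate and green monomer fluorescence were measured; loss of potential leaves dye as cytoplasmic monomers.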

[20] = qHTS assay for small molecule disruptors of the mitochondrial membrane potential - 5 hr assay (AID 651755; calls by dose curve; also: nearly all actives have a fitted effect of over 40% in size)
How it was run: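 Seed HepG2 overnight, add compound, incubate 5 hr at 37C and 5% CO2, stain 30 min with Mito-MPS, then measure monomer (490/535 nm) and aggregate (540/590 nm) fluorescence.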

Chain of Vitamin D3 receptor (Homo sapiens) (P11473 whole entry, looked up): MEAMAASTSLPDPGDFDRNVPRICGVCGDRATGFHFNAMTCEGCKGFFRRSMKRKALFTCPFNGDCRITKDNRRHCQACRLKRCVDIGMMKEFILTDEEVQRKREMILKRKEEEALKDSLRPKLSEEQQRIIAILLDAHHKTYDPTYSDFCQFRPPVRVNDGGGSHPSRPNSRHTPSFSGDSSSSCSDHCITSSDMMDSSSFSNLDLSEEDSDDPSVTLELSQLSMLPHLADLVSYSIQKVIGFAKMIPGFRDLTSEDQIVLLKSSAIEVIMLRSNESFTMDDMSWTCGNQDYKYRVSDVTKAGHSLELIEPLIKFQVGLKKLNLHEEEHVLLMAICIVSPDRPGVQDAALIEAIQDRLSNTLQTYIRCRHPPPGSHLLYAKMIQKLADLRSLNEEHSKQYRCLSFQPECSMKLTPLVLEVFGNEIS
Chain of Thyroid hormone receptor beta (Homo sapiens) (P10828 whole entry, looked up): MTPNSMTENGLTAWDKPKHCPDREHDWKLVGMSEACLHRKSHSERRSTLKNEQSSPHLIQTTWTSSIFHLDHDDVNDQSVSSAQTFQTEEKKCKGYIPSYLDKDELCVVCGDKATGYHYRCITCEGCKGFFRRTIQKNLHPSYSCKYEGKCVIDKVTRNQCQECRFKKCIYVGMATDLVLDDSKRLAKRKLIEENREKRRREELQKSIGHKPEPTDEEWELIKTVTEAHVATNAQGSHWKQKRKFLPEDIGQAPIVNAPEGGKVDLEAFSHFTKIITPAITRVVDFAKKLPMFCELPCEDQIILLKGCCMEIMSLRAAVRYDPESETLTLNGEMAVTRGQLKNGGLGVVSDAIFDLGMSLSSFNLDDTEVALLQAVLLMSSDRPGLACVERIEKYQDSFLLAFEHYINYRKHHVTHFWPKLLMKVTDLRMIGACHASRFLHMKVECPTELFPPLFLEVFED
Chain of Peroxisome proliferator-activated receptor gamma (Homo sapiens) (P37231 whole entry, looked up): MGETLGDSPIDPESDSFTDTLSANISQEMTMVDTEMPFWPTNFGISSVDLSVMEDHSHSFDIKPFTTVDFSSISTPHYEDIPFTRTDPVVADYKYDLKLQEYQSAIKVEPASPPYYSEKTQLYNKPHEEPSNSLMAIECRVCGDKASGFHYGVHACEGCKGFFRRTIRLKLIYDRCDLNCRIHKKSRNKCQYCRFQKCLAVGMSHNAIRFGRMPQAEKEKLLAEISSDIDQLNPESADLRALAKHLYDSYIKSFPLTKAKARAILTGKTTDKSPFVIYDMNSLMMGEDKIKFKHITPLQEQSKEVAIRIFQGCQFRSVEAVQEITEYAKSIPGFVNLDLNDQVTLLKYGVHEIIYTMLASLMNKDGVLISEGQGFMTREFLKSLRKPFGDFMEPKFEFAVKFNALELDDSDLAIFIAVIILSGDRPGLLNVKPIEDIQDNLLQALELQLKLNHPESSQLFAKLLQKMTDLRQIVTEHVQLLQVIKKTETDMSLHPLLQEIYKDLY
Chain of Cytochrome P450 3A4 (Homo sapiens) (P08684 whole entry, looked up): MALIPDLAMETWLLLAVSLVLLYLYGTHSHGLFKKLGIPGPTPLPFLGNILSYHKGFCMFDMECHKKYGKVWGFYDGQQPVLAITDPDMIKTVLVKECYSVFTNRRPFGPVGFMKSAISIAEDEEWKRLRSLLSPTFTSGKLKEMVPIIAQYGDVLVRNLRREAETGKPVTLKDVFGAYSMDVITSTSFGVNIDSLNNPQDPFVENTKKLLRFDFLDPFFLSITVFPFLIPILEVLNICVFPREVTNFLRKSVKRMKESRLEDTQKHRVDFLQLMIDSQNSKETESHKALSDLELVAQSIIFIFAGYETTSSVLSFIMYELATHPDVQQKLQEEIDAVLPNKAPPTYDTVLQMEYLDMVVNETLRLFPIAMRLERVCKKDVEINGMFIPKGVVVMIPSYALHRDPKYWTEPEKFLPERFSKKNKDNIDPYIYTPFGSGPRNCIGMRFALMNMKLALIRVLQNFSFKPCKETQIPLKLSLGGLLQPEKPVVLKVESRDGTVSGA
Chain of Retinoic acid receptor RXR-alpha (Homo sapiens) (P19793 whole entry, looked up): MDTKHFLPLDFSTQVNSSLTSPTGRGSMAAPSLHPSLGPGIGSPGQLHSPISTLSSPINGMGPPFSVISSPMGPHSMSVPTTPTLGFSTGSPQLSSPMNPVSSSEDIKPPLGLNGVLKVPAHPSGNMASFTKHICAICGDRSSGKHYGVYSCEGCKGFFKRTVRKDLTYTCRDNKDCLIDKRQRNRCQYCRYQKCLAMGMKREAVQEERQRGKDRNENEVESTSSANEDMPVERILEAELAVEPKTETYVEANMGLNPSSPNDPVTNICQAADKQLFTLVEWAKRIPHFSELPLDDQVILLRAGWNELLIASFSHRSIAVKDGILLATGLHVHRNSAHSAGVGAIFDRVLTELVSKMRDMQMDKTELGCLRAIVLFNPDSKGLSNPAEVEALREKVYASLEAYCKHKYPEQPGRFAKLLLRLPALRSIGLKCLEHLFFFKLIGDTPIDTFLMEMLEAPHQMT
Chain of Estrogen receptor (Homo sapiens) (P03372 whole entry, looked up): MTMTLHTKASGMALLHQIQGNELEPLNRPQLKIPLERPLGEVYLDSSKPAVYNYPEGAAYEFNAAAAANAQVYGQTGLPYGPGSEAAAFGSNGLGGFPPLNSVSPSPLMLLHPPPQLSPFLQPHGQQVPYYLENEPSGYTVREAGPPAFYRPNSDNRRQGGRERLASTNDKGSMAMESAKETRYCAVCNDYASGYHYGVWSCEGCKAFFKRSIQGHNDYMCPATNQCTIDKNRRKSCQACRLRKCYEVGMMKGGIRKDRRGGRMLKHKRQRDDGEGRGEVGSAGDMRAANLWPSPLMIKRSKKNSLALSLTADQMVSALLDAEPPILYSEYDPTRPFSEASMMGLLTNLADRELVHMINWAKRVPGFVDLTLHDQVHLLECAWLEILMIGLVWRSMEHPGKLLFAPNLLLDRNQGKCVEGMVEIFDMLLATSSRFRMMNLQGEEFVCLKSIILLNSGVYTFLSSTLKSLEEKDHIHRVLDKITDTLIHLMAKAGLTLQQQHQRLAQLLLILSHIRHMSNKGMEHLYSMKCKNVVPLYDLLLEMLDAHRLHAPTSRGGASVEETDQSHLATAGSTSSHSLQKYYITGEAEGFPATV
Chain of Tumor necrosis factor (Homo sapiens) (P01375 whole entry, looked up): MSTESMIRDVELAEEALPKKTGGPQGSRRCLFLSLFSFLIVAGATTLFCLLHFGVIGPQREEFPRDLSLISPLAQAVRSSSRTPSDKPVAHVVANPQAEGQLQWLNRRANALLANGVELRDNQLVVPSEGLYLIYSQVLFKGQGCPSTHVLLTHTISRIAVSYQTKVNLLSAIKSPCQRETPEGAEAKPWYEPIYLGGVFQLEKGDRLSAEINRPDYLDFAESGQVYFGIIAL
Chain of Nuclear receptor subfamily 1 group I member 2 (Rattus norvegicus) (Q9R1A7 whole entry, looked up): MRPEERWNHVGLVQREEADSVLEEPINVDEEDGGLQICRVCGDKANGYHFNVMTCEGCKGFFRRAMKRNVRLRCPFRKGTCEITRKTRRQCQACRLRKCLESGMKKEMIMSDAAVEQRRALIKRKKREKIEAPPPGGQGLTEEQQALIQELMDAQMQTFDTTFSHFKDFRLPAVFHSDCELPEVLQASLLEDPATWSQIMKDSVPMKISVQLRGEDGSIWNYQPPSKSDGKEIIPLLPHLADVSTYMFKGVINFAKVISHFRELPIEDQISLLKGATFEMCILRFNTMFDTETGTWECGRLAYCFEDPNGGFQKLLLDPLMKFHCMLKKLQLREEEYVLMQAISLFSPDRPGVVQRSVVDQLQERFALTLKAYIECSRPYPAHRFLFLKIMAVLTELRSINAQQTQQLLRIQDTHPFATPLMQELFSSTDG

C/C=C\c1ccc(OC)cc1
Potency [1]: inactive | Potency [2]: inactive | Potency [3]: inactive | Potency [4]: inactive | outcome [5]: inactive | max response [6]: -9.52% | outcome [7]: inactive | activity change % (negative = inhibition) [8]: 20.9% (inactive) | outcome [9]: inactive | activation [10]: -0.657% (inactive) | Potency [11]: inactive | Potency [12]: inactive | max response [13]: 5.64% (inactive) | outcome [14]: inactive

Cc1ccc([N+](=O)[O-])c(C)c1
Potency [15]: inactive | Potency [1]: inactive | Potency [2]: inactive | Potency [3]: inactive | Potency [4]: inactive | Potency [16]: inactive | outcome [5]: inactive | outcome [17]: inactive | max response [6]: -5.33% and -0.658% | outcome [7]: inactive | activity change % (negative = inhibition) [8]: -7.14% (inactive) and -11% (inactive) | activation [18]: 0.814% (inactive) and -2.3% (inactive) | Potency [19]: inactive | Potency [20]: inactive | outcome [9]: inactive | activation [10]: -0.465% (inactive) and 2.75% (inactive) | Potency [11]: inactive | Potency [12]: inactive | max response [13]: 3.04% (inactive) and -0.0498% (inactive) | outcome [14]: inactive

CCCCCCCCCCCCCCC1CO1 (centres undefined)
Potency [15]: inactive | Potency [1]: inactive | Potency [3]: inactive | Potency [4]: inactive | Potency [16]: inactive | outcome [5]: inactive | outcome [17]: inactive | max response [6]: -14.5% and -12.1% | outcome [7]: inactive | activity change % (negative = inhibition) [8]: 8.79% (inactive) | activation [18]: 0.526% (inactive) and -2.5% (inactive) | outcome [9]: inactive | activation [10]: 0.108% (inactive) and 0.658% (inactive) | Potency [11]: inactive | Potency [12]: inactive | max response [13]: -5.5% (inactive) and 2.15% (inactive) | outcome [14]: inactive

CC1=CC(C)(C)Nc2ccccc21
Potency [15]: 10 µM (active) and inactive | Potency [1]: inactive | Potency [2]: inactive | Potency [3]: inactive | Potency [4]: inactive | Potency [16]: inactive | outcome [5]: inactive | outcome [17]: inactive | max response [6]: -19.9% and -2.04% | outcome [7]: inactive | activity change % (negative = inhibition) [8]: -25% (inactive) | activation [18]: -2.38% (inactive) and -0.537% (inactive) | Potency [19]: inactive | Potency [20]: inactive | outcome [9]: inactive | activation [10]: 1.47% (inactive) and 1.06% (inactive) | Potency [11]: inactive | Potency [12]: inactive

NC1=NC(S)C2N=CN=C2N1 (centres undefined)
Potency [15]: inactive | Potency [3]: 15.8 µM (active) | outcome [17]: inactive | activity change % (negative = inhibition) [8]: 18.1% (inactive) | Potency [19]: inactive | Potency [20]: inactive | activation [10]: -2.51% (inactive) | Potency [11]: inactive | max response [13]: -3.62% (inactive)

c1ccc2c(c1)[nH]c1ccccc12
Potency [15]: inactive | Potency [1]: inactive | Potency [2]: inactive | Potency [3]: inactive | Potency [4]: inactive | Potency [16]: inactive | outcome [5]: inactive | max response [6]: 2.28% and -6.27% | outcome [7]: inactive | activity change % (negative = inhibition) [8]: 1.02% (inactive) and -10.3% (inactive) | activation [18]: 0.0697% (inactive) and -3.97% (inactive) | Potency [20]: inactive | outcome [9]: inactive | activation [10]: 0.0505% (inactive) and 2.39% (inactive) | Potency [12]: inactive | max response [13]: -0.192% (inactive) and 1.32% (inactive) | outcome [14]: inactive

CCC(O)OC(O)CC (centres undefined)
Potency [15]: inactive | Potency [1]: inactive | Potency [2]: inactive | Potency [3]: inactive | Potency [4]: inactive | Potency [16]: inactive | outcome [5]: inactive | outcome [17]: inactive | max response [6]: -2.11% and -3.85% and -13.7% | outcome [7]: inactive | activity change % (negative = inhibition) [8]: -5.47% (inactive) [middle of 4 runs] | activation [18]: 0.0103% (inactive) [middle of 4 runs] | Potency [19]: inactive | Potency [20]: inactive | outcome [9]: inactive | activation [10]: 0.464% (inactive) [middle of 4 runs] | Potency [11]: inactive | Potency [12]: inactive | max response [13]: -0.225% (inactive) [middle of 4 runs] | outcome [14]: inactive

CCCN(CCC)C(=O)SCC
Potency [15]: inactive | Potency [1]: inactive | Potency [2]: inactive | Potency [3]: inactive | Potency [4]: inactive | Potency [16]: inactive | outcome [5]: inactive | outcome [17]: inactive | max response [6]: -2.35% and -18.5% | outcome [7]: inactive | activity change % (negative = inhibition) [8]: 0.19% (inactive) and 8.86% (inactive) | activation [18]: 0.439% (inactive) and 11.8% (inactive) | Potency [20]: inactive | outcome [9]: inactive | activation [10]: 0.446% (inactive) and -0.849% (inactive) | Potency [11]: inactive | Potency [12]: inactive | max response [13]: 5.19% (inactive) and 0.741% (inactive) | outcome [14]: inactive
